# Screening results from PubChem BioAssay.
# Shown are actives, neighbours in structure and some others; about 7% of the full set was active somewhere.
# AHR activator = AHR activators, primary screen, cell-based, luminescence, luciferase reporter, human; AHR-responsive luciferase reporter cells; activation, % at 5 µM; hit rate 2.5% among 320,000; AID 2796, 2010; in the data active means activation above about 47%;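 further: 0% = vehicle wells and 100% = reference agonist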
# rCAG RNA binder = binders of r(CAG) RNA repeats, primary screen, biochemical, fluorescence; hit rate 1.3% among 370,000; r(CAG) RNA repeat, TO-PRO-1 dye displacement fluorescence; AID 651821, 2012; inhibition, % at 3 µM;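 active means inhibition above the plate cutoff, the mean of all test compounds on that plate plus 3 SD, cut at about 35% in these data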;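 further: 0% = DMSO alone and 100% = 100 µM mitoxantrone as full dye displacement; higher means more dye released from RNA so lower well fluorescence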
# KLK7 zymogen act = proKLK7 zymogen activators, primary screen, biochemical, fluorescence intensity; Kallikrein-7 (Homo sapiens), P49862; purified proKLK7, EDANS-DABCYL substrate fluorescence; 100% is mature enzyme control, 0% vehicle; activation, % at 7 µM; hit rate 0.9% among 370,000; AID 652039, 2013;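 active means activation above the mean of all tested compounds plus 3 SD, computed per campaign excluding outliers beyond control limits, cut at about 13% in these data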
# ADAM17 inh = ADAM17 inhibitors, primary screen, biochemical, QFRET | AID 720648, 2013 | recombinant ADAM17, EDANS/DABCYL FRET peptide cleavage | hit rate 0.83% among 370,000 | inhibition, % at 6.95 µM;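 active means inhibition above the mean of compounds lying between control limits plus 3 SD, set per campaign, cut at about 8.5% in these data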;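 further: 0% = DMSO-only wells as the low control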
# GRIN3A LBD mod = binders of NR3A ligand-binding domain, primary screen, biophysical, differential scanning fluorimetry, uHTS. Glutamate receptor ionotropic, NMDA 3A (GRIN3A) ligand-binding domain. NR3A LBD differential scanning fluorimetry, Tm shift; 0% = protein alone, 100% = glycine-bound protein. Tm shift relative to glycine control, % at 25 µM. hit rate 2.5% among 340,000;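 active means melting temperature shift of at least 10% of the positive control shift, at one fixed dose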
# ADAM10 inh = human ADAM10 inhibitors, primary screen, biochemical, QFRET, HTS | recombinant ADAM10, EDANS/DABCYL FRET peptide cleavage, 3 h | inhibition, % at 7 µM | hit rate 0.62% among 370,000 | Disintegrin and metalloproteinase domain-containing protein 10 (Homo sapiens), O14672;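 active means inhibition above a per-campaign cutoff equal to the mean of compounds falling between control-based bounds plus 3 SD, cut at about 20% in these data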;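 further: 0% = DMSO wells while the 100% control is not disclosed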
# Target sequence (O14672 214-748 limits assumed): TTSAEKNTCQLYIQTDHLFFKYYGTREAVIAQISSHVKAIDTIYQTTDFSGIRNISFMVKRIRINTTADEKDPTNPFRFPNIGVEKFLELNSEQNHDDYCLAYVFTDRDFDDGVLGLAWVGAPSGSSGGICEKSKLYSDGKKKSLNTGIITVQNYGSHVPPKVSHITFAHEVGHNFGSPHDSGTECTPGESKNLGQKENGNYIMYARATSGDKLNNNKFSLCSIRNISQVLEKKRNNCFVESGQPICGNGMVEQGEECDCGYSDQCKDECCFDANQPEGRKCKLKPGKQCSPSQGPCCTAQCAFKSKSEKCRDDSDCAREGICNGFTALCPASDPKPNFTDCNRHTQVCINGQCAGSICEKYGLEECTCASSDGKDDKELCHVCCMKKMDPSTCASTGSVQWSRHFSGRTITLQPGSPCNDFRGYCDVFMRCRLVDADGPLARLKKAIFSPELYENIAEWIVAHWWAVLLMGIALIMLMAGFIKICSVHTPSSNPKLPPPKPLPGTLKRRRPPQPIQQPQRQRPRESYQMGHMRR
# * hit, by the source's call; i = inactive; · = no result given.
SMILES,AHR activator,rCAG RNA binder,KLK7 zymogen act,ADAM17 inh,GRIN3A LBD mod,ADAM10 inh
C/C(=N\Nc1ccc(C(=O)O)cc1)c1ccc(Br)cc1,-4.6,11.1,0.9,-3.2,0.6,-1.9
O=C1CCCC2=C1[C@@]1(O[C@H]3C=CC=CN23)C(=O)N(c2ccccc2)c2ccccc21,·,7.5,0.6,0.4,·,-4.0
Clc1cccc(NCc2cn3cccnc3n2)c1,8.3,1.0,-0.2,-1.9,10.9*,-4.9
NNc1nc2c(Cl)c(Cl)ccc2s1,84.0*,12.2,0.2,-0.7,11.1*,4.9
CN(C)c1ccc(C(=O)Nc2ccc(S(=O)(=O)Nc3nccs3)cc2)cc1,9.3,34.8*,-0.4,-11.9,-2.4,-63.8
Cc1ccccc1S(=O)(=O)N(C)C[C@@H]1OCc2cn(nn2)CCCC(=O)N([C@@H](C)CO)C[C@H]1C,·,2.0,-0.3,-1.8,·,-4.4
C=CCc1c(C)nc(-c2ccccc2)nc1N/N=C(\C)c1ccc(N)cc1,51.0*,-0.5,-0.3,1.6,-3.2,2.8
CN(c1cccc(NC(=O)CN(c2ccc(C34CC5CC(CC(C5)C3)C4)cc2)S(C)(=O)=O)c1)S(C)(=O)=O,-0.2,·,·,·,30.1*,·
O=[N+]([O-])c1ccc2cn[nH]c2c1,43.7,4.8,-0.7,-2.9,14.3*,-3.0
CN(C)c1ccc(NC(=S)c2ccc3ccccc3n2)cc1,48.2*,5.6,0.2,-3.6,-8.2,6.0
CCc1nn(CC(=O)NCCCc2ccccc2)c(=O)c2cc3cc(F)ccc3n12,0.7,·,·,·,1.4,·
COc1ccc(Nc2ccc(Nc3ccc(OC)cc3)nn2)cc1,15.9,3.1,-0.9,2.3,26.9*,7.2
Cc1cc2nc(CCN(Cc3cccnc3)C(=S)Nc3ccccc3)[nH]c2cc1C,16.2,2.6,0.1,5.9,-1.0,2.8
O=C(NCCCN1CCOCC1)c1ccc(Sc2ccccc2Cl)c([N+](=O)[O-])c1,-0.4,-4.8,0.6,-1.8,17.8*,1.7
CCOc1cc(S(=O)(=O)NCCN2CCOCC2)c(C)cc1C,-1.1,-4.4,0.7,0.6,10.8*,15.8
COc1cc(/C=N/NS(=O)(=O)c2ccc(Br)cc2)ccc1O,3.8,9.6,-1.3,3.5,0.8,10.0
CCOC(=O)[C@@]12CCC3=C1N(CCC3)C(=O)[C@H](CC(=O)NCCCN1CCCC1=O)C2,·,-0.5,0.2,-2.5,·,-2.7
COc1ccc(/C=N/N=C2/NC(=O)C(CC(=O)O)S2)cc1OCc1ccc(Cl)cc1 (stereo not drawn),5.3,25.8,0.5,2.9,1.8,8.8
Clc1ccc2oc(-c3ccccn3)nc2c1,61.0*,-2.5,-1.0,-13.5,1.4,-25.7
NS(=O)(=O)c1cccc(NC(=O)COC(=O)c2ccccc2C(=O)c2ccccc2)c1,1.5,6.4,0.3,-1.7,-0.2,-10.1
CC(=O)c1c(C)[nH]c(C(=O)Nc2ccc(Cl)c(S(=O)(=O)N3CCOCC3)c2)c1C,48.7*,4.8,0.5,0.8,-5.7,1.1
O=C(N/N=C/c1cccc([N+](=O)[O-])c1)c1cc2ccccc2o1,6.4,0.9,-1.0,-0.7,13.2*,7.3
C=CCc1cccc(/C=N/NC(=O)C[n+]2ccccc2)c1O,0.6,6.7,-0.7,-4.7,2.1,-2.3
C#CCNC(=O)C[C@H]1C[C@@]2(C(=O)OC)C(=C[C@H](C(C)(C)C)O[C@@H]2C)N(Cc2ccco2)C1=O,·,-2.2,0.2,-2.8,·,-6.7
CCCC(=O)Nc1nn(C)c2nc3ccc(C)cc3cc12,7.2,2.2,-0.4,-8.8,3.3,-13.8
SMILES,AHR activator,rCAG RNA binder,KLK7 zymogen act,ADAM17 inh,GRIN3A LBD mod,ADAM10 inh
Cc1ccc(NC(=O)Cn2c3ccc(F)cc3c3nc4n(c(=O)c32)CCS4)cc1F,1.2,8.4,-0.2,1.5,12.1*,-48.7
COc1cccc(N2CCc3c(C)nc4ccc(Cl)cc4c32)c1,·,9.3,-18.0,-122.4,-1.6,-162.1
CCOC(=O)c1c(NC(=S)Nc2ccccc2)sc2c1CCCCC2,2.6,·,·,·,-0.7,·
CCCC[C@H]1C2CC(OC(=O)Nc3cccc(Cl)c3)C(C2)[C@H]2CCCCN21 (stereo partly drawn),·,0.8,0.6,-3.0,·,-3.2
Cc1nc(-c2ccccn2)sc1C(=O)Nc1ccc(F)cc1,118.1*,-1.1,-0.3,1.3,-6.3,4.3
CCCNC(=S)Nc1cc2oc3ccccc3c2cc1OC,52.6*,11.2,0.8,-5.0,17.9*,7.0
C[C@H]1C(=O)N2[C@@H](C[C@]3(c4c[nH]c5ccccc45)c4ccccc4N(S(=O)(=O)c4ccccc4)[C@H]23)C(=O)N1C,·,·,·,-3.6,·,-8.8
O=C(NCCCn1ccnc1)c1csc2ccccc12,51.6*,-2.3,-0.8,-1.1,-12.3,-8.2
COc1cc(NC(=O)COc2ccc3c(C)cc(=O)oc3c2C)cc(OC)c1OC,0.9,-2.1,0.6,-3.9,14.0*,-7.5
CC(C)COC(=O)NCCOC(=O)Nc1cccc(Cl)c1,0.8,-7.3,0.6,4.0,-1.5,5.3
CCOc1ccc(OCC)c(NC(=O)CN(c2ccc(C)cc2)S(=O)(=O)c2c(C)noc2C)c1,62.5*,0.2,0.0,-3.6,3.9,5.3
CCOc1ccc(NC(=O)Nc2cc(C(=O)O)ccc2N2CC3CC(C2)c2cccc(=O)n2C3)cc1 (stereo not drawn),0.8,10.4,0.9,-5.5,11.4*,-0.7
COc1ccc(Cl)cc1C(=O)Nc1ccc(NC(C)=O)cc1,15.2,0.1,0.0,-9.7,-13.2,-4.8
Cc1cnc(NC(=O)c2sc3ccccc3c2Cl)s1,37.4,1.7,-0.5,0.3,19.5*,2.3
O=C(N/N=C/c1cccc([N+](=O)[O-])c1)c1cnccn1,53.7*,-1.4,-0.4,-0.2,0.3,0.7
COc1ccccc1NS(=O)(=O)c1cc(NC(=O)Nc2cccc(C)c2)ccc1N1CCCCC1,7.1,23.8,-0.9,6.3,24.3*,12.1
CN(C)c1nc(=NCc2ccco2)ss1,-0.7,·,·,·,-6.7,·
COc1ccccc1CNC(=O)C[C@H]1CC[C@@H]2[C@H](COC[C@H](O)CN2Cc2ccc3c(c2)OCO3)O1,·,0.8,0.7,1.0,·,-3.9
O=c1c2cc(Br)ccc2nc(-c2ccccc2)n1O,47.6*,9.3,-0.8,-5.6,0.4,2.3
C=CCn1c(SCC(=O)N(C)C)nc2sc3c(c2c1=O)CCC3,-1.8,-1.4,-0.3,-3.2,0.2,-0.1
